This is a sample that favours compounds with a hit; in the whole collection about 21% have one here.
Shiga toxin inh: inhibitors of Shiga toxin in Vero cells. inhibition, % at 38.7 µM. Vero cells, Shiga toxin protein synthesis inhibition reporter. 9.2% of 290,000 active; in the data active means inhibition mostly above about 28%, no sharp cut-off; inactive means mostly below about 43%; further: 0% is about no effect
Pf growth 96h: inhibits malaria parasite growth, 96 h; P. falciparum luciferase reporter growth, 96 h; Potency, µM (top dose mostly 28.7 µM), without a hit: top-dose activity change, negative = inhibition, most hits filed as inhibitors; 6.9% of 320,000 active; AID 504834; further: potency means the concentration at half of the fitted maximal effect; on the % scale 0 is the no-effect control and ±100 the full control effect
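Cell-based qHTS: luciferase-tagged P. falciparum in erythrocytes (2% hematocrit, 0.05% parasitemia final) incubated with compounds for 96 hours, 37 C, 5% CO2; luciferase detection reagent then added and luminescence measured.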
HCMV inh: blocks human cytomegalovirus replication; HFF cells, HCMV-luciferase reporter, 72 h; hits give low values; activity change, negative = inhibition, % at 57.5 µM; 4.5% of 410,000 active; AID 1259415; in the data active means activity change below about -60%; inconclusive means no clear call, values can overlap the other calls; inactive means above about -39%; further: on the % scale 0 is the no-effect control and ±100 the full control effect
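Cell-based, HFFs, 1000 cells/well, 16 h 37C; cpds in DMSO + HCMV-luc, MOI 1 PFU/cell; 72 h 37C; OneGlo luminescence after 5 min RT; norm. to buffer vs Salinomycin 10uM.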
CHX counter: counter-screen for Shiga toxin inhibitors: cycloheximide protein synthesis inhibition; max response, %; cell reporter, cycloheximide protein synthesis inhibition counterscreen; AID 2314; 12% of 300,000 active; in the data active means max response mostly above about 13%, no sharp cut-off; inactive means mostly below about 14%; further: read at 38.3 µM for the half of the compounds with a filed dose; 0% is about no effect
HCV inh: inhibitors of hepatitis C virus infection | 3.4% of 340,000 active | Huh7.5.1 HCVcc-Cre infection, luciferase reporter, 44 h | Potency, µM (top dose mostly 41.8 µM), without a hit: at the highest dose activity change, negative = inhibition, usual class: inhibitors; further: potency means the concentration at half of the fitted maximal effect; on the % scale 0 is the no-effect control and ±100 the full control effect
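Cells seeded at 1,000/well and cultured 4 h, then compounds added followed by HCVcc-Cre virus (~0.5 moi). After 44 h further culture, luciferase substrate was added, plates held 15 min at room temperature, and luminescence read for 15 sec.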
Pf growth 48h: P. falciparum growth inhibition at 48 hours (one generation); AID 504832; P. falciparum luciferase growth in erythrocytes, 48 h; 5.9% of 310,000 active; Potency, µM (top dose mostly 28.7 µM), inactives show top-dose activity change, negative = inhibition, usual class: inhibitors; further: potency means the concentration at half of the fitted maximal effect; on the % scale 0 is the no-effect control and ±100 the full control effect
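Compounds are pin-transferred into medium, infected erythrocytes (2% hematocrit, 0.1% parasitemia final) are added, and plates sit one parasite generation at 37 C in 5% CO2. Detection reagent is then added and luminescence measured.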
Starred values were filed as active, the others as inactive; [ ] = remark or other dose. Unless noted, the call rests on the fitted dose curve; in most records, active means well fitted inhibition curve with a large enough effect; inconclusive means small, poorly fitted or top-dose-only effect, or another doubt; inactive means no such curve, though single readings can be large or run the other way.

What do the screens show for `c1ccc2nc(N3CCOCC3)c(N3CCOCC3)nc2c1`?
Shiga toxin inh: -12.5; Pf growth 96h: inconclusive; HCMV inh: -25.7; CHX counter: -0.9; HCV inh: 4.9%; Pf growth 48h: -2.2%

What do the screens show for `COc1ccc(OC)c(S(=O)(=O)NCCc2csc3nc(-c4ccccc4)nn23)c1`?
HCMV inh: 38.0

What do the screens show for `COc1cccc(NC(=O)c2ccc3c(c2)C(=O)N(CC2CCCO2)C3=O)c1` (centres undefined)?
Shiga toxin inh: 40.4; Pf growth 96h: 64.5%; HCMV inh: 0.1; CHX counter: 29.6*; HCV inh: -0.6%; Pf growth 48h: 24.2%

Results for c1ccc2c(c1)Cc1cc(CN3CCOCC3)ccc1-2 ?
Shiga toxin inh: 76.3*; HCMV inh: 42.6; CHX counter: 40.9*; HCV inh: 12.4%; Pf growth 48h: 206.9%

Results for COC(=O)[C@H](Cc1ccccc1)NC(=O)N1CCN(c2ccccc2)CC1 ?
Shiga toxin inh: 15.2; Pf growth 96h: 2.1%; HCMV inh: 1.4; CHX counter: 1.6; HCV inh: -21.1%; Pf growth 48h: -11.7%

How did CC(C)(C)NC(=O)COC(=O)c1ccc(O)cc1 do in these assays?
Shiga toxin inh: 18.9; Pf growth 96h: 29.8%; HCMV inh: 2.3; CHX counter: 17.4*; HCV inh: -18.5%; Pf growth 48h: 31.9%

What do the screens show for `O=C1C2CC=CCC2C(=O)N1c1ccc(NCCc2ccccc2)c([N+](=O)[O-])c1` (centres undefined)?
Shiga toxin inh: -4.3; Pf growth 96h: inconclusive; HCMV inh: -4.3; CHX counter: -1.0; HCV inh: 10.5%; Pf growth 48h: 5.6%

What do the screens show for `CCOC(=O)c1sc(-c2ccc(F)cc2)cc1NC(=O)Nc1ccccc1OC`?
Shiga toxin inh: -10.4; Pf growth 96h: 8.28µM*; HCMV inh: -29.9; CHX counter: -4.1; HCV inh: -2.8%; Pf growth 48h: inconclusive

How did O=C1C=CC(=NN=C(c2ccccc2)c2ccccc2)C=C1 do in these assays?
HCMV inh: -80.2*

How did CCCC(=O)C1=C(O)C(C(=O)OC)C(C)(C)CC1=Nc1ccc(C)cc1 (centres undefined) do in these assays?
Shiga toxin inh: -1.6; Pf growth 96h: 18.9%; HCMV inh: -21.2; CHX counter: 1.3; HCV inh: -29.5%; Pf growth 48h: 5.22µM*

Results for Cc1ccc(Cn2ccc(=O)c(OCc3c(Cl)cccc3Cl)c2C)cc1 ?
Shiga toxin inh: -11.7; Pf growth 96h: 4.15µM*; HCMV inh: -14.6; CHX counter: -0.8; HCV inh: inconclusive

How did CC1(C)N=C(N)N=C(N)N1c1cccc(CN)c1 do in these assays?
Shiga toxin inh: 20.8; Pf growth 96h: 0.928µM*; HCMV inh: 19.3; CHX counter: -1.9; HCV inh: 13.3%; Pf growth 48h: 0.828µM*

How did Oc1[nH]c(=S)sc1C=C1N=c2ccccc2=N1 do in these assays?
Shiga toxin inh: 38.3*; Pf growth 96h: 43.3%; HCMV inh: 81.0; CHX counter: 25.2*; HCV inh: 3.4%; Pf growth 48h: 70.9%

How did COc1ccc(-c2noc(-c3ccc(N4CCOCC4)c([N+](=O)[O-])c3)n2)cc1 do in these assays?
HCMV inh: -5.4

Results for O=C(COC(=O)c1ccc(O)cc1)NC1CCCCCC1 ?
Pf growth 96h: 25.8%; HCMV inh: -0.5; HCV inh: -7.0%; Pf growth 48h: 7.8%

Results for Cc1cc2n(n1)CCCN2C(=O)Nc1ccccc1C(F)(F)F ?
HCMV inh: 10.0

What do the screens show for `CCOC(=O)CCc1nc2ccccc2[nH]c1=O`?
Shiga toxin inh: -11.1; Pf growth 96h: -18.4%; HCMV inh: 20.9; CHX counter: -0.9; HCV inh: 10.1%; Pf growth 48h: 3.9%

Results for Cc1cc(C=C2C(=O)CCCC2=O)c(C)n1-c1ccccc1 ?
Shiga toxin inh: 10.0; Pf growth 96h: -58.0%; HCMV inh: -11.9; CHX counter: 16.1*; HCV inh: 5.8%; Pf growth 48h: -9.0%

Results for Cc1ccc(NS(=O)(=O)c2ccc3c(c2)oc(=O)n3C)cc1C ?
Shiga toxin inh: -4.8; Pf growth 96h: -5.7%; HCMV inh: -100.7*; CHX counter: -5.3; HCV inh: inconclusive; Pf growth 48h: -13.1%

What do the screens show for `COc1ccc(OC)c(CNS(=O)(=O)c2ccccc2Br)c1`?
HCMV inh: 2.4

How did COC(=O)N/N=C(\C)c1ccco1 do in these assays?
Shiga toxin inh: 2.2; Pf growth 96h: -10.3%; HCMV inh: 11.5; CHX counter: 1.7; HCV inh: 3.1%; Pf growth 48h: 5.7%

Results for NS(=O)(=O)c1ccc(CCN2C(=O)/C(=C\c3ccc(Cl)cc3)SC2=S)cc1 ?
Shiga toxin inh: -11.0; Pf growth 96h: -0.5%; HCMV inh: -101.4*; CHX counter: -2.4; HCV inh: inconclusive; Pf growth 48h: 9.4%

How did O=C1Nc2ccccc2/C1=C/c1ccc([N+](=O)[O-])cc1 do in these assays?
Shiga toxin inh: 29.5; Pf growth 96h: 20.8%; HCMV inh: -34.5; CHX counter: 11.6; HCV inh: 20.8%

How did COc1ccc(-c2cc(C(=O)NC3CCCCC3)no2)cc1OC do in these assays?
Shiga toxin inh: 3.5; Pf growth 96h: 3.8%; HCMV inh: 3.8; CHX counter: -3.1; HCV inh: -7.3%; Pf growth 48h: 8.9%

Results for O=C(Nc1nc(-c2cc(F)ccc2F)cs1)c1ccccn1 ?
Shiga toxin inh: 42.2*; Pf growth 96h: inconclusive; HCMV inh: -37.3; CHX counter: 15.3*; HCV inh: inconclusive; Pf growth 48h: 8.2%

Results for COc1ccc(-c2noc(-c3ccc(Br)o3)n2)cc1 ?
Shiga toxin inh: 69.4*; Pf growth 96h: inactive; HCMV inh: 79.1; CHX counter: 29.9*; HCV inh: -20.1%; Pf growth 48h: 81.6%

How did CCOC(=O)NCc1ccc2[nH]c(C)cc2c1 do in these assays?
Shiga toxin inh: 23.8*; Pf growth 96h: 37.1%; HCMV inh: 15.4; CHX counter: 18.0*; HCV inh: 8.8%; Pf growth 48h: 7.1%

How did Cc1cc(C)nc(N2CCC(C(=O)Nc3ccc4c(c3)CCC4)CC2)n1 do in these assays?
Shiga toxin inh: -8.0; Pf growth 96h: 11.7µM*; HCMV inh: 28.6; CHX counter: -0.7; HCV inh: -13.8%; Pf growth 48h: 15.9%

Results for CCCn1c(N)c(C(=O)CSc2nnc(Cc3ccccc3)o2)c(=O)n(C)c1=O ?
Shiga toxin inh: 1.5; Pf growth 96h: inconclusive; HCMV inh: -32.3; CHX counter: 3.0; HCV inh: 10µM*; Pf growth 48h: 8.28µM*
